{"source": "PubChem BioAssay (NCATS)", "note": "Records with an inconclusive call do not appear. A call without a number means that no potency is given here. Active and inactive are the calls of the source. Calls come from the whole dose curve; as a rule, active = well fitted inhibition curve with a large enough effect; inconclusive = small, poorly fitted or top-dose-only effect; inactive = flat fitted curve, though single readings scatter."}
{"biological_target": "Calcium and integrin-binding protein 1 (Homo sapiens) (UniProt Q99828)", "sequence (Q99828 whole entry, looked up)": "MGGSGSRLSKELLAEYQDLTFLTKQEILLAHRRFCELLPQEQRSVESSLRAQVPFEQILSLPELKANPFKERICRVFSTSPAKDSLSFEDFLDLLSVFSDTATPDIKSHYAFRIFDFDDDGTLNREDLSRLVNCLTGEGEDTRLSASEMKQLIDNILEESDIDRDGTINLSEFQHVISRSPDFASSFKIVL", "test": "Primary qHTS for Identification of Calcium Integrin Binding Protein 1 (CIB1) Competitor (AID 1508620); note: top concentration of the series differs between compounds", "conditions": "CIB1-GST / FITC-alphaIIb peptide fluorescence polarization; series mostly up to 57.7 µM", "method_in_brief": "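Fluorescence polarization competition: GST-tagged CIB1 (1 uM final) preincubated with compound 15 min at room temperature, then FITC-labelled alphaIIb peptide (100 nM final) added. After 15 min at room temperature, polarization read at Ex 480/Em 540.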"}
{"smiles": "CC1(C)C(N(O)C(=O)Nc2ccc(Cl)cc2)N(c2ccc(Cl)cc2)C(=O)N1CC(=O)NN=CC=Cc1ccc([N+](=O)[O-])o1", "note": "(stereo unspecified)", "Potency": "inactive"}
{"smiles": "CN(C)CCOc1ccc(-c2nc(-c3ccc4c(c3)CCC4=NO)c(-c3ccncc3)[nH]2)cc1", "Potency": "inactive"}
{"smiles": "CCC(=O)N1CCN(c2ccc(-n3c(=O)ccc4cnc5ccc(-c6cnc7ccccc7c6)cc5c43)cc2C(F)(F)F)CC1", "Potency": "inactive"}
{"smiles": "C[C@@H](NC(=O)c1ncnc(N)c1Cl)c1ncc(C(=O)Nc2cc(C(F)(F)F)c(Cl)cn2)s1", "Potency": "inactive"}
{"smiles": "COc1cc2c(cc1Cc1cccc(Cl)c1F)c(=O)c(C(=O)O)cn2[C@H](CO)C(C)C", "Potency": "inactive"}
{"smiles": "COc1ccc(C=CC(=O)Nc2ccccc2C(=O)O)cc1OC", "Potency": "inactive"}
